Results: the supplement of paper PMC7858590
Where “and” joins values, the source holds several entries; their conditions need not be identical. Identical values can stand only once.

Test system: human monocyte-derived macrophages (polarized)
Assay: cell shape (eccentricity) Z-score vs DMSO control; higher = more elongated, M2-like morphology
Settings: 5 µM; 24 h; macrophage state: M1-polarized (IFNg + TNFa), cytokines present during treatment
Method: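 Primary-screen hits were rescreened on polarized hMDMs with the differentiating cytokines (IL-4 + IL-13 or IFNg + TNFa) kept in the medium during treatment with compound at 5 uM for 24 h. The eccentricity Z-score vs DMSO wells is averaged over experiments.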

| Compound | cell shape (Z-score) |
| --- | --- |
| O=C1Cc2c([nH]c3ccc([N+](=O)[O-])cc23)-c2ccccc2N1 | 4.68 |
| COc1nccnc1NS(=O)(=O)c1ccc(NC(=O)/C=C/c2ccc([N+](=O)[O-])s2)cc1 | -4.64 |
| CC1(C)CCC(c2ccc(Cl)cc2)=C(CN2CCN(c3ccc(C(=O)NS(=O)(=O)c4ccc(N[C@H](CCN5CCOCC5)CSc5ccccc5)c(S(=O)(=O)C(F)(F)F)c4)cc3)CC2)C1 | 4.31 |
| CCCCCc1c2c(cc(O)c1C(=O)O)OC(=O)c1c(cc(OC)cc1C(=O)CCCC)O2 | 2.35 |
| O=C(OC1C=C(CO)C2C(OC3OC(CO)C(O)C(O)C3O)OC=CC12O)c1ccc(O)cc1 (stereo not given) | 3.32 |
| O=C1c2ccccc2-c2n[nH]c3cccc1c23 | 9.54 |
| CCCCCCCCCc1ccc(OCCOCCOCCOCCOCCOCCOCCOCCOCCO)cc1 | 5.89 |
| CC(C)C[C@H](NC(=O)CNC(=O)c1cc(Cl)ccc1Cl)B(O)O | 0.365 |
| CNC(=O)c1ccccc1Sc1ccc2c(/C=C/c3ccccn3)n[nH]c2c1 | 8.44 and 13.2 |
| CC(N)C(=O)OC(C)(C)Cc1ccc(Cl)cc1 (stereo not given) | -2.3 |
| COc1c(OC)c2occc2c2oc(=O)ccc12 | -1.24 |
| N[C@@H](CC(=O)N1CCn2c(nnc2C(F)(F)F)C1)Cc1cc(F)c(F)cc1F | 2.26 |
| COc1c(OC)c(O)c2c(=O)c(O)c(-c3ccccc3)oc2c1OC | 5.45 |
| CC1C(=O)C(=O)[C@@H]2O[C@@H]2C1=O (stereo not given in full) | -0.0615 |
| CC1(C)C[C@@H]1C(=O)N/C(=C\CCCCSC[C@H](N)C(=O)O)C(=O)O | 5 |
| CC[C@@H]1C(=O)N(C)c2cnc(Nc3ccc(C(=O)NC4CCN(C)CC4)cc3OC)nc2N1C1CCCC1 | -1.93 |
| Cn1cnc(-c2cc3nccc(Oc4ccc(NC(=S)NC(=O)Cc5ccccc5)cc4F)c3s2)c1 | 3.19 |
| COc1cc2c(cc1-c1c(C)noc1C)ncc1[nH]c(=O)n([C@H](C)c3ccccn3)c12 | -12.4 |
| O=c1cc(-c2cccc3c2Sc2ccccc2S3)oc(N2CCOCC2)c1 | -7.49 |
| CCN(CC)CCNC(=O)c1c(C)[nH]c(/C=C2\C(=O)Nc3ccc(F)cc32)c1C | 8.79 and 5.25 |
| C[C@H](CO)N1C[C@H](C)[C@H](CN(C)C(=O)Nc2cc(F)ccc2F)Oc2cc(C#CC3CCCC3)ccc2S1(=O)=O | -2.86 |
| COc1cc(-c2ccc(=O)[nH]n2)ccc1OC(F)F | -4.29 |
| CCN(CC)CCOc1ccc2c(c1)C(=O)c1cc(OCCN(CC)CC)ccc1-2 | -4.84 |
| Cn1c([N+](=O)[O-])cnc1COC(N)=O | -4.21 |

Same assay, conditions: 5 µM; 24 h; macrophage state: M2-polarized (IL-4 + IL-13), cytokines present during treatment

| Compound | cell shape (Z-score) |
| --- | --- |
| CCCCc1ccc2[nH]c(NC(=O)OC)nc2c1 | 0.889 |
| CC1Nc2ccc(Cl)cc2S(=O)(=O)N1 (stereo not given) | -1.89 |
| CN(C)c1ccc(C(=C2C=CC(=[N+](C)C)C=C2)c2ccc(N(C)C)cc2)cc1 | -9.83 |
| COc1ccc(C[C@H](N)C(=O)N[C@H]2[C@@H](O)[C@H](n3cnc4c(N(C)C)ncnc43)O[C@@H]2CO)cc1 | -12.5 |
| OCCN(CCO)c1nc(N2CCCCC2)c2nc(N(CCO)CCO)nc(N3CCCCC3)c2n1 | 0.465 |
| CCC[C@H](NC(=O)/C(C#N)=C/c1cccc(Br)n1)c1ccccc1 | -2.53 |
| O=C1c2ccccc2-c2nc3nonc3nc21 | -2.4 |
| N#CN=C(NCCCCCCOc1ccc(Cl)cc1)Nc1ccncc1 | -5.22 |
| Cc1oc(=O)oc1CN1CCN(c2cc3c(cc2F)c(=O)c(C(=O)O)c2n3C(C)S2)CC1 (stereo not given) | -6.14 |
| CC1(C)O[C@@H]2C[C@H]3[C@@H]4CCC5=CC(=O)CC[C@]5(C)[C@@]4(F)[C@@H](O)C[C@]3(C)[C@]2(C(=O)CCl)O1 | -13.7 |
| CCCCCCCCc1ccc(CCC(N)(CO)CO)cc1 | -15.5 |
